Screening data as filed in PubChem BioAssay.
MITF primary – inhibitors of human MITF; O75030; AlphaScreen MITF homodimerization, bead proximity signal; inhibition, % at 2.6 µM; 650,000 compounds, 0.91% hits; in the data active means inhibition above about 50%;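 further: 0% = vehicle wells with protein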
GPR151 activ – human GPR151 activation; activation, % at 11.2 µM; PathHunter beta-arrestin GPR151 cells, luminescence; 650,000 compounds, 1% hits; Q8TDV0; AID 1508602; in the data active means activation above about 4.9%;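 further: 0% = median of compound wells and 100% = cells with positive control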
FBW7 act – activators of human E3 ligase FBW7; Q969H0; AlphaScreen FBW7–phospho-cyclin E peptide binding, activator screen; normalized activity (activation), % at 26.1 µM; 650,000 compounds, 0.13% hits; in the data active means normalized activity above about 1.9%;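 further: purified mutant Fbw7 with reduced substrate affinity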
Target sequence (Q969H0 whole entry, looked up): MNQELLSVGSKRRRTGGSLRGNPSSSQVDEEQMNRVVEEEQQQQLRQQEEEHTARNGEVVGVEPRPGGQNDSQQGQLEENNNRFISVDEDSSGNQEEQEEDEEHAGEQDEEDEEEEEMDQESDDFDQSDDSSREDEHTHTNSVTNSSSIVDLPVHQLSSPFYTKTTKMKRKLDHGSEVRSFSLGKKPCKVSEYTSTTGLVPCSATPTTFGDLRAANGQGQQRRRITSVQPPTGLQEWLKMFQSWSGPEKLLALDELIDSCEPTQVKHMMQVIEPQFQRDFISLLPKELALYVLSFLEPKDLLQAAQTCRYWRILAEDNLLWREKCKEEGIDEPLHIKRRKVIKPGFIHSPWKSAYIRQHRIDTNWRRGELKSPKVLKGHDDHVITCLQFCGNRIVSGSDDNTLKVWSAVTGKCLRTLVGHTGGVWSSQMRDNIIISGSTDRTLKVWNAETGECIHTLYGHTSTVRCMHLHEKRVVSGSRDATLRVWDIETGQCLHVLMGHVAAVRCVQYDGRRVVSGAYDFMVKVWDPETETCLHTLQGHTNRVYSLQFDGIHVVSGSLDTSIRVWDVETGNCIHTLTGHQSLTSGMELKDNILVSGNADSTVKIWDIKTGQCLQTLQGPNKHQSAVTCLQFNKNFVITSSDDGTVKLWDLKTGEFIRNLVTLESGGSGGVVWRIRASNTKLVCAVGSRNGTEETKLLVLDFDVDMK
TEAD-YAP inh – TEAD-YAP interaction inhibition | inhibition, % at 9.12 µM | HEK-TIYL cells, TEAD-Gal4/YAP UAS-luciferase luminescence | AID 1259422 | 640,000 compounds, 1.4% hits; in the data active means inhibition above about 32%;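 further: 0% = median of test compound wells and 100% = reference inhibitor wells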
* marks the source's active call; other numbers are inactive results; ! = not confirmed by another sample. Hits are enriched below; roughly 3.5% of the tested compounds scored in any of these assays.

SMILES	MITF primary	GPR151 activ	FBW7 act	TEAD-YAP inh
C#CC(O)(c1ccccc1)c1ccc(Sc2ccc(C)cc2)cc1 (configuration not stated)	-3.1	0.8	0.3	0.2
O=C(CSc1n[nH]c(=O)n1Cc1ccccc1)Nc1ccc(Br)cc1F	-0.9	3.1	0.0	34.1*
COc1cccc(C2CC(=O)C=C(NCc3ccccc3OC)C2)c1 (configuration not stated)	11.5	0.4	0.8	52.3*
Cc1ccc(NC(=O)C2C3C=CC4(O3)C2C(=O)N(CCC2=CCCCC2)C4C(=O)NC2CCCCC2)cc1 (configuration not stated)	-3.5	-0.3	0.3	-8.1
O=C(COc1ccccc1)NC(c1ccccc1)c1cc(Cl)c2cccnc2c1O (configuration not stated)	0.0	-1.0	-0.1	-4.5
Cc1cc2nccc(NC(=O)CSc3ccccc3)n2n1	-12.3	2.7	2.1*	3.5
CC12C=CC(C)(O1)C1C(=O)N(c3ccccc3)C(=O)C12 (configuration not stated)	-7.3	1.4	-0.2	-0.5
CCN(CC)C(=O)c1oc2ccc(S(=O)(=O)N3CC(C)CC(C)C3)cc2c1C (configuration not stated)	7.0	-0.1	0.2	40.3*
O=C(Nc1sc2c(c1C(=O)O)CCCC2)c1ccc(Br)cc1	3.6	-1.1	0.0	-0.3
Cc1cc(C(F)(F)F)nc(SCc2ccc(C(=O)NNC(=O)c3ccccc3C)o2)n1	0.4	-0.6	0.0	38.0*
CC(=O)C1=C(O)C(=O)N(CCNCCO)C1c1ccc(Cl)cc1 (configuration not stated)	0.6	-0.1	0.0	8.0
CCCCOc1ccc(S(=O)(=O)N2CCN(c3ccc(N4CCCCC4)nn3)CC2)cc1	-0.8	3.0	-0.1	-2.4
Cc1cc(C)n(-c2ccc(C(=O)OCC(=O)c3ccccc3)cc2)n1	0.0	0.9	0.0	2.0
COc1cccc(CN(CCN(C)C)C(=O)c2cnc3ccc(-c4cn[nH]c4)cn23)c1	0.9	0.6	0.1	45.4*
CCCCC(=O)Nc1c(C(=O)Nc2ccc3c(c2)OCO3)oc2ccccc12	-3.5	-0.7	0.0	-14.9
C=CCN(c1ccccc1)C(C(=O)Nc1ccc(C(C)C)cc1)c1cc2c(cc1[N+](=O)[O-])OCO2 (configuration not stated)	3.0	-0.8	0.5	-10.7
NC1=NC(=O)/C(=C/c2cc(O)ccc2Cl)S1	2.3	-1.7	1.4	38.6*
c1coc(-c2nc3ccccn3c2Nc2ccc3c(c2)OCCO3)c1	-3.6	-1.6	-0.3	41.4*
Cc1ccccc1C(=O)OCC(=O)c1cc(C)n(Cc2ccco2)c1C	13.7	-1.3	0.0	69.2*
O=C1CCC(C(=O)NCc2nnc3n2CCN(Cc2c(F)ccc(F)c2F)CC3)N1 (configuration not stated)	-24.9	1.1	0.2	-19.1
COc1cccc(C(=O)N[C@H]2C[C@H]3C(=O)N[C@H](CO)C(=O)N3C2)c1	-9.8	-0.4	0.2	-2.4
COc1ccc(-c2nc(NC3CCN(Cc4ccccc4)CC3)c3ncn(C(C)C)c3n2)cn1	-0.5	-0.8	0.3	19.0
O=C1OCC2=C1C(c1ccc(F)cc1)c1cc3c(cc1N2)OCCO3 (configuration not stated)	-2.4	-0.1	-0.1	52.6*
CCC(C)N(C(=O)c1ccc([N+](=O)[O-])cc1)C(C)CC (configuration not stated)	-17.9	-1.5	0.0	1.5
Cc1nc(CN(C)C(=O)c2cc(COc3ccc4ncccc4c3)on2)cs1	2.7	2.8	0.0	37.4*
SMILES	MITF primary	GPR151 activ	FBW7 act	TEAD-YAP inh
Cc1ccc(C(=O)NC2=NCCS2)cc1	2.2	-2.1	0.0	-66.8
CCCCCn1c(=O)c2c(nc3oc(-c4ccc(F)cc4)cn32)n(C)c1=O	4.7	2.5	-0.1	5.1
COc1ccc(C2Oc3ccccc3C3=C2C(c2cccs2)n2ncnc2N3)cc1OC (configuration not stated)	6.7	0.2	0.0	52.0*
O=C(Cn1ccc(=NCc2ccccc2)cc1)c1ccc(I)cc1	-9.6	1.0	-0.1	65.9*
Cc1cccc(C(=O)Nc2sc3c(c2C(=O)O)CCC3)c1	46.4	-9.8	0.1	65.8*
CCOC(=O)N1CCN(c2c(NC3CCCCCCC3)c(=O)c2=O)CC1	2.6	2.8	-0.1	2.1
O=C(Nc1sc2c(c1C(=O)O)CCCC2)c1ccc(F)cc1	-0.7	-4.6	-0.1	36.1*
Cc1nc(NC(=O)c2sc3ccccc3c2Cl)sc1C	7.4	-7.6	0.3	86.6*
O=C(NCCOc1ccccc1)c1ccc2nc(NCCCN3CCCC3=O)sc2c1	12.5	-1.5	0.2	-58.9
CCOc1ccc(C(=O)Nc2nc(-c3ccc(F)cc3)cs2)cc1	8.4	-0.3	-0.1	0.7
COc1ccc(OC)c(/C=N/N=C2\NC(=O)C(C)S2)c1 (configuration not stated)	7.7	-0.3	0.3	-7.0
Cc1ccsc1C(=O)C1CCCN(Cc2ccc(N3CCNC3=O)cc2)C1 (configuration not stated)	-18.9	-0.1	0.2	35.5*
CCOc1ccc(CN2CCOc3ccc(CN4CCNC(=O)C4CC)cc3C2)cc1 (configuration not stated)	0.1	0.0	0.0	-2.6
Cc1cc(=O)[nH]c(N/N=C/c2ccc(O)c(O)c2O)n1	100.1*	2.1	-1.3	-8.6
CCN(CC)C(=O)c1c(NC(=O)c2ccco2)sc2c1CCC(C(C)(C)C)C2 (configuration not stated)	-0.1	0.3	-0.1	3.2
Cc1ccc(S(=O)(=O)Nc2ccccc2C(=O)Nc2nccs2)cc1	21.2	-0.2	0.1	39.0*
Cc1cccc(Cc2cnc(NC(=O)CCc3ccc(C)o3)s2)c1	14.4	0.2	0.3	32.2*
Cc1ccc(S(=O)(=O)Nc2ccccc2C(=O)Nc2nc(-c3cccs3)cs2)cc1	-2.8	-0.9	0.4	0.5
OC[C@@H]1CCCN1c1ccnc2c(-c3ccccc3Cl)cnn12	1.4	-1.0	-0.1	48.4*
CCC(=O)N/C(N)=N/c1nc(C)c2ccc(OC)cc2n1	12.0	1.8	0.2	15.6
NC(=O)c1ccc(-c2nc(NCCN3CCOCC3)c3ncn(-c4ccsc4)c3n2)cc1	20.8	1.4	0.1	33.3*
CCc1ccc2oc(-c3ccccc3)cc(=NCC(=O)O)c2c1	14.3	-3.2	-0.1	32.2*
COc1ccc(/C=C2\C=C(c3ccccc3)N(c3ccc(O)cc3)C2=O)cc1	11.3	1.8	-0.5	49.3*
CC(C)(C)c1ccc(-c2ncc3ccccn23)cc1	14.0	-2.0	0.1	71.6*
COC(=O)C1CCN(C(=O)/C(=C\c2ccccc2)c2ccccc2)CC1	-1.6	0.9	-0.1	-0.5
